RORgamma inh = inhibitors of mouse ROR gamma transcriptional activity; Drosophila S2 Gal4-RORgamma UAS-luciferase reporter, 20 h; P51450; Potency, µM (highest dose often 53.6 µM), for the others: at the highest dose activity change, negative = inhibition, most hits filed as inhibitors; hit rate 5.4% among 310,000; also: potency is read from the fitted curve at half-maximal effect; % is scaled to controls: 0 for no effect and ±100 for the full control effect; nearly all actives have a fitted effect of over 60% in size
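A Gal4/UAS one-hybrid system in insect cells: metallothionein-promoter Gal4–ROR gamma fusion plus Photinus luciferase reporter. Copper sulfate 700 uM final, 20 hr ambient incubation, luminescent detection after 10 min with reagent.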
CBFb RUNX1 block = inhibitors of human CBF-beta and RUNX1 interaction; Potency, µM (doses to about 59.8 µM), for inactives: top-dose activity, negative = inhibition, actives largely listed as inhibitors; AID 1477; Q01196+Q13951; AlphaScreen CBFb-His/RUNX1-biotin binding, biochemical; 230,000 tested, under 10 active; also: % of control where 0% means no effect
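Read-out: AlphaScreen. Format: His-CBF-beta with biotinylated RUNX1 (30 nM each) preincubated 20 min, compound 15 min, Ni-chelate plus streptavidin beads 90 min; room temperature throughout.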
VP16 counter = inhibits Gal4-VP16 luciferase reporter, ROR gamma counter-screen | Potency, µM (top dose mostly 53.6 µM), for inactives: at the top dose activity, negative = inhibition, actives largely listed as inhibitors | Drosophila S2 Gal4-VP16 UAS-luciferase, luminescence, 20 h | hit rate 3.5% among 310,000 | AID 2546;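 also: Gal4-VP16 expression switched on by copper sulfate through the metallothionein promoter; potency is read from the fitted curve at half-maximal effect; % is scaled to controls: 0 for no effect and ±100 for the full control effect; nearly all actives have a fitted effect of over 50% in size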
MBNL1-CUG inh = MBNL1-poly(CUG) RNA binding inhibition; hit rate 0.036% among 280,000; TR-FRET MBNL1-His/biotin-(CUG)12 binding, 665/545 ratio; Q9NR56; Potency, µM (series often up to 57.5 µM), without a hit: at the top dose activity change, negative = inhibition, usual class: inhibitors; active = well fitted inhibition curve with a large enough effect in the signal ratio, with a control signal flat, not every such curve was filed as active; inconclusive = small, poorly fitted or top-dose-only effect, or effect the other way, or a change in a side signal; inactive = no such curve, though single readings can be large or run the other way; the % refers to the signal ratio; also: potency is read from the fitted curve at half-maximal effect; % is scaled to controls: 0 for no effect and ±100 for the full control effect
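TR-FRET between His-tagged MBNL1 and biotin-(CUG)12 RNA, detected with Tb anti-His antibody (0.055 ng/ul) and streptavidin-XL665 (5 nM), 60 min at room temperature. Compounds titrated 92 nM to 58 uM; 665/545 nm ratio normalized to buffer and complex controls.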
CtBP-E1A inh = CtBP/E1A binding inhibition; AlphaScreen GST-E1A/His-CtBP binding, 1536-well; stronger effect = lower value; activity change, % (concentration not given with the values); hit rate 0.49% among 340,000; in the data active = activity change below about -65%; inconclusive = mostly about -30% to -63%; also: % is scaled to controls: 0 for no effect and ±100 for the full control effect
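Homogeneous bead-based format: GST-tagged E1A captured on glutathione donor beads, His-tagged CtBP on nickel acceptor beads; compounds precede bead addition by 2 h at 37 °C.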
Six1-Eya2 inh = inhibitors of human Six1/Eya2 interaction. hit rate 0.56% among 360,000. Q15475+O00167. activity change, % (no concentration beside the values). AlphaScreen GST-Six1/His-Eya2 binding, biochemical; stronger effect = lower value. AID 651725; in the data active = activity change below about -65%; inconclusive = mostly about -30% to -63%; also: % is scaled to controls: 0 for no effect and ±100 for the full control effect
Target sequence (O00167 whole entry, looked up): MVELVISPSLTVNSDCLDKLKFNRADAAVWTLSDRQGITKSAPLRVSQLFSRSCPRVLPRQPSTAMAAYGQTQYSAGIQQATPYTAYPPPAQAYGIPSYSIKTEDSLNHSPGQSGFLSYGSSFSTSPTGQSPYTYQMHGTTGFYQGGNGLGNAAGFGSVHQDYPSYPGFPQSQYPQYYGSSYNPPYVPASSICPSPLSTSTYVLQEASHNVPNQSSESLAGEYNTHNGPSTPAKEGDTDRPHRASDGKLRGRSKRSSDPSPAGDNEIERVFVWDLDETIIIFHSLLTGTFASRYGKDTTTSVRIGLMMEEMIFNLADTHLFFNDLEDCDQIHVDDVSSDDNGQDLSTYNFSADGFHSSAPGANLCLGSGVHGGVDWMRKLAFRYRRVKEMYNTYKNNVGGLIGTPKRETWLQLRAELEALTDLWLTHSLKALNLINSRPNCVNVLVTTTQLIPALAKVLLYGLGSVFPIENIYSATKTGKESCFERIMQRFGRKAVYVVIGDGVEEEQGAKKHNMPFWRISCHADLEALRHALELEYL
Target sequence (Q15475 whole entry, looked up): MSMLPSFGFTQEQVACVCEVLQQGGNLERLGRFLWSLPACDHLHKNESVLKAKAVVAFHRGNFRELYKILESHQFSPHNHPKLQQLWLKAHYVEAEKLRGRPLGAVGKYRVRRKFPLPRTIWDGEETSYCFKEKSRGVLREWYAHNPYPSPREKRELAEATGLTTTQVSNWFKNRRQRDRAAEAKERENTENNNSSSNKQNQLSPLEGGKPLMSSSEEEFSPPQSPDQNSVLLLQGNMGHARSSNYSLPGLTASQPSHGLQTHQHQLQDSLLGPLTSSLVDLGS
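Homogeneous AlphaScreen proximity assay pairing GST-Six1 with His-tagged Eya2 (added as 5X mix: 250 nM and 500 nM) in 50 mM Tris pH 8.0, 300 mM NaCl, 1 mM TCEP. Glutathione donor and nickel acceptor beads; 1 h, 37 °C, dark.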
The depositor's hits bear a star; ? = inconclusive; · = no result given; [ ] = dose if it differs, or a comment. This is a sample that favours compounds with a hit; in the whole collection about 5.5% have one here. Unless noted, calls follow the shape of the dose curve; as a rule, active = well fitted curve in the direction sought with a large enough effect; inconclusive = small, poorly fitted or top-dose-only effect, or another doubt; inactive = no such curve, though single readings can be large; an effect the other way counts as inactive or inconclusive.

SMILES	RORgamma inh	CBFb RUNX1 block	VP16 counter	MBNL1-CUG inh	CtBP-E1A inh	Six1-Eya2 inh
COc1ccccc1C(=O)NNC1=C(C(=O)C(F)(F)F)CCC1	0.56µM*	-6%	5µM*	9%	6	-6
CSc1ncc(C(=O)Nc2ccc(C(C)=O)cc2)c(C)n1	39%	·	-4%	9%	-1	2
COc1ccc(/C(C)=N/NC(=O)C2CC2)cc1	11%	2%	-13%	-1%	-2	1
C/C(=N\Nc1nccnc1Cl)c1ccc(O)cc1	11%	·	8%	16%	-11	-16
CC(C)COc1cccc(C(=O)NC(=S)Nc2cccc(NC(=O)c3ccccc3Cl)c2)c1	6.3µM*	3%	5.6µM*	-6%	-5	0
O=[N+]([O-])c1ccc(NC(=S)N2CCN(c3ccc(F)cc3)CC2)cc1	-19%	-12%	-15%	3%	1	-8
Nc1c(Cl)ncnc1N/N=C/c1cccnc1	0%	10%	-6%	?	-8	-8
OCCCNc1ncnc2c1ncn2[C@H]1CN(Cc2cccs2)C[C@@H](CO)O1	·	·	·	·	5	-1
CC(C)Cc1ccc(C(C)C(=O)OCC(=O)c2c[nH]c3ccccc23)cc1 (configuration not stated)	?	3%	18µM*	-5%	9	2
Cc1cc([N+](=O)[O-])nn1CC(=O)N/N=C/c1ccccc1Br	21%	-4%	8%	·	-10	2
C=CCn1cnc2c(nnn2Cc2ccc(F)cc2)c1=O	5%	11%	0%	-8%	·	8
CC1(O)CC(C)(C)C(C#N)C(=O)N1 (configuration not stated)	·	·	·	·	4	8
Cc1cccc(NC(=O)CCC(=O)N/N=C/c2cc([N+](=O)[O-])ccc2O)c1	8.9µM*	-22%	-7%	44%	-90*	-79*
CCOc1ccc(NC(=S)NN(C)C(=S)Nc2ccc(OCC)cc2)cc1	7.9µM*	-6%	?	-14%[11.5 µM]	-25	?
COc1ccc(C(=O)O/N=C(\N)Cc2ccc(Cl)cc2)cc1OC	?	4%	16µM*	-5%	-3	-4
C=CCSc1nc2ccccc2n1C(=O)/C=C/c1cc(OC)c(OC)c(OC)c1	3.5µM*	3%	5µM*	-6%	-10	-5
COc1ccc(NS(=O)(=O)c2cc3c4c(c2)CCN4C(=O)CC3)cc1OC	·	·	·	·	3	0
S=c1[nH]nc(CCc2ccccc2)n1-c1ccccc1	5.6µM*	16%	11µM*	?	3	10
O=C(Nc1ccccc1C(=O)N/N=C/c1ccco1)c1ccccc1	7.9µM*	2%	?	61%	-17	0
CC(=O)N=c1sc2nc3ccccc3nc2n1N(C(C)=O)C(C)=O	10µM*	0%	?	?	?	?
Cc1ccc(C(c2nnnn2C(C)(C)C)N(Cc2ccco2)Cc2cccs2)cc1 (configuration not stated)	10µM*	2%	7.1µM*	0%	1	-16
NC(=O)c1ccc(Nc2nc(C(N)COCc3ccccc3)cs2)cc1 (configuration not stated)	·	·	·	·	-23	-24
CCOc1ccc(NC(=S)NC23CN4CN(CN(C4)C2)C3)cc1	-28%	-16%	-7%	-1%	15	2
Cc1ccc(S(=O)(=O)Nc2cccc(C(=O)NCc3ccccn3)c2)cc1F	·	·	·	·	-4	3
O=C(NCc1ccccc1)c1cc(C2CCCCN2C(=O)c2ccccc2)on1 (configuration not stated)	·	·	·	·	0	-8
SMILES	RORgamma inh	CBFb RUNX1 block	VP16 counter	MBNL1-CUG inh	CtBP-E1A inh	Six1-Eya2 inh
COc1ccc(-c2nc3c4ccccc4ccn3c2CN2CCCCC2)cc1	7.9µM*	-10%	-13%	-4%	-1	-10
O=C(Nc1nnc(-c2ccc3c(c2)CCCC3)o1)c1ccccc1	0.28µM*	-20%	0.1µM*	-2%	-9	5
COc1cccc(C(=O)NC(=S)N2CCN(c3ccc(C(F)(F)F)cc3[N+](=O)[O-])CC2)c1	0.56µM*	-13%	0.63µM*	·	-13	-2
C/C(=N/NC(=O)c1ccncc1)c1ccccc1	1%[1.91 µM]	·	-4%	1%	6	-7
CCOc1ccc(-n2cc(-c3ccccc3)c3c(=S)nc[nH]c32)cc1	1µM*	·	1.1µM*	54%	·	-27
COc1cc(C=O)ccc1OCc1cccc(Br)c1	?	?	?	-15%	0	-6
Cc1nc2cnc(Oc3ccccc3)nc2n(C2CC2)c1=O	-31%	·	0%	·	·	·
COc1cc(NCCCCC(C)N)c2nccc(C)c2c1 (configuration not stated)	·	·	·	·	-11	-15
C[C@@H]1CN([C@@H](C)CO)C(=O)c2cc(NC(=O)Nc3ccc(F)cc3)ccc2O[C@@H]1CN(C)Cc1ccc(Oc2ccccc2)cc1	·	·	·	·	-14	-24
CCOC(=O)CNC(=O)CSc1nnc(SCC(=O)NCC(=O)OCC)s1	-16%	1%	3%	-15%	0	2
S=C(Nc1ccc2[nH]ccc2c1)NC1CCCCC1	11µM*	-8%	-16%	-7%	-26	-20
COc1ccc(CCC(=O)NNC(=O)c2ccc(F)cc2)cc1	-15%	·	-9%	0%	7	10
O=P(C(=NCCO)NO)(N1CCOCC1)N1CCOCC1	-7%	·	-9%	-5%	·	6
Nc1n[nH]c2c1C1(CCCC1)Cc1ccccc1-2	?	-10%	-11%	13%	-7	0
CCOC(=O)/C(=C\c1ccc(OC(F)F)cc1)C1=Nn2c(nnc2-c2ccc(Cl)cc2)SC1	6.3µM*	2%	5.6µM*	·	11	-23
Cc1ccc(N=C2NC(=O)/C(=C\c3cccs3)S2)cc1C	19%	-4%	4%	·	16	7
CCOC(=O)CN(C(=O)CSc1nnc2c(n1)[nH]c1ccc(F)cc12)c1ccccc1	40%	-4%	-5%	?	-70*	-66*

Assay outcomes deposited in PubChem by National Center for Advancing Translational Sciences (NCATS).
